Test results as given in PubChem BioAssay AID504834 (National Center for Advancing Translational Sciences (NCATS), 2011).
The campaign covered roughly 320,000 compounds. About 22,000 (6.9%) were called active. About 27% were inconclusive and are not listed. Calls come from the whole dose curve; as a rule, active = well fitted inhibition curve with a large enough effect; inconclusive = small, poorly fitted or top-dose-only effect, or another doubt; inactive = no such curve, though single readings can be large or run the other way. Shown is part of a subset that was picked to be rich in actives. A call without a number means that no potency is given here.

test: Primary qHTS for delayed death inhibitors of the malarial parasite plastid, 96 hour incubation; details: P. falciparum luciferase reporter growth; series mostly up to 28.7 µM
Summary of the method: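 96 h incubation, 37 C, 5% CO2, of luciferase-reporter P. falciparum-infected RBCs (2% hematocrit, 0.05% parasitemia final) with test compounds; endpoint luminescence.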
Potency is the fitted concentration of half-maximal effect.

Row | Compound | Potency
1 | Cc1csc(NC(=O)CSc2nnc(-c3cccnc3)o2)n1 | inactive
2 | COc1cccc(OCc2cc(/C=N/NC(=O)c3nc(Cl)c(Cl)c(N)c3Cl)ccc2OC)c1 | 13.1 µM (active)
3 | O=C(CCCN1C(=O)CCC1=O)Nc1ccc(Cl)c(C(F)(F)F)c1 | 2.08 µM (active)
4 | O=C(CN(C(=O)c1csnn1)c1cccc(Cl)c1)NC1CCCC1 | inactive
5 | CN(C)c1ccc(-c2nnc(-c3cccnc3)o2)cc1 | inactive
6 | Cc1nc(/N=C(\N)NC(=O)NC2CCCCC2)nc2ccccc12 | 3.29 µM (active)
7 | Fc1ccc(CNc2nc3ccccc3n3nnnc23)cc1 | 14.7 µM (active)
8 | COc1ccc(S(=O)(=O)N2CCCCC2)cc1NC(=O)C1CC(=O)N(c2ccc3c(c2)OCCO3)C1 (stereo not drawn) | inactive
9 | O=C(Nc1ccccn1)C1CCN(S(=O)(=O)c2ccc3c(c2)OCCO3)CC1 | inactive
10 | COCCCNS(=O)(=O)c1cccc(S(=O)(=O)c2cccc(S(=O)(=O)NCCCOC)c2)c1 | inactive
11 | O=C(CN1CCC(O)(c2ccccc2)CC1)Nc1ccc2c(c1)OCCO2 | inactive
12 | CCC(=O)Nc1ccc(Nc2nc(Cl)nc(Nc3ccc(NC(=O)CC)cc3)n2)cc1 | inactive
13 | Cn1cnc([N+](=O)[O-])c1Sc1ccccc1 | 11.7 µM (active)
14 | CC(=O)CC[C@@H](C)O[C@@H]1OC(C)[C@H](O)CC1O (stereo partly drawn) | inactive
15 | COc1ccc2nc(/N=C(\N)NC(=O)Nc3ccccc3)nc(C)c2c1 | inactive
16 | COc1cccc(OC)c1C(=O)Nc1c(C(=O)N2CCN(c3ccccn3)CC2)oc2ccccc12 | inactive
17 | CCOc1ccc(S(=O)(=O)NCCC(=O)N2CCCCCCC2)cc1 | inactive
18 | COc1ccc(C(=O)CN2C(=O)NC3(CCc4ccccc43)C2=O)c(OC)c1 (stereo not drawn) | inactive
19 | CC(NC(=O)C1CCC(CNc2c(N3CCOCC3)c(=O)c2=O)CC1)c1ccccc1 (stereo not drawn) | 13.1 µM (active)
20 | CCN(CC)CCNC(=O)c1ccc(NC(=O)c2cc(-c3ccncc3)nc3ccccc23)cc1 | 8.28 µM (active)
21 | CCOC(=O)N1CCN(C(=O)COc2ccc3oc4c(c3c2)CCCC4)CC1 | inactive
22 | Cc1ccc(OC(=O)c2cncc(Br)c2)c(C)c1 | inactive
23 | Cc1ccc2nc(NC(=O)C3CSC4(C)CCC(=O)N34)sc2c1 (stereo not drawn) | inactive
24 | CC(C)(C)N(Cc1ccccc1)C(=O)c1ccncc1 | inactive
25 | Cc1ccc(S(=O)(=O)N(C)CC(=O)OCC(=O)Nc2ccccc2)cc1 | inactive
26 | CCOc1ccc(/C=N/NC(=O)C(C)Sc2ccccn2)cc1OCC (stereo not drawn) | inactive

Row | Compound | Potency
27 | CCOC(=O)Cn1c(SC)nc2sc3c(c2c1=O)CC(C)(C)OC3 | inactive
28 | CCn1c(=O)c2cc(C(=O)Nc3cccc(C(C)=O)c3)sc2c2ccccc21 | inactive
29 | COC(=O)c1ccccc1NC(=O)C1CCN(C(=O)N2CCOc3ccccc32)CC1 | inactive
30 | CCOc1ccc(N(C(=O)c2snc(C(N)=O)c2N)C(C(=O)NCC2CCCO2)c2c[nH]c3ccccc23)cc1 (stereo not drawn) | inactive
31 | Cc1cc(Br)ccc1NC(=S)NC1CCCC1 | inactive
32 | Cc1ccc(CN(C)Cc2cc(=O)oc3cc(C)c(Cl)cc23)cc1 | inactive
33 | CN(C)CCNC(=O)c1[nH]nc2c1CCc1ccccc1-2 | inactive
34 | Cc1ccc(-n2ncc3c(=O)n(-c4ccc(C)c(C)c4)c(-c4ccco4)nc32)cc1 | 9.28 µM (active)
35 | O=C(CSc1nnnn1-c1ccccc1)NCc1ccco1 | inactive
36 | COc1cc(N=Cc2c(O)c3ccccc3oc2=O)c(OC)cc1Cl | inactive
37 | Cn1nc(-c2ccccc2)c(CO)c1Sc1ccccc1 | inactive
38 | CC1CC(C)CN(S(=O)(=O)c2cccc3nonc23)C1 (stereo not drawn) | inactive
39 | CN(C)C(=O)Oc1ccc(NC(=O)N2CCOCC2)cc1 | 3.29 µM (active)
40 | COc1ccc(-c2ccc3nnc(SCC(=O)Nc4ccc(NC(C)=O)cc4)n3n2)cc1 | inactive
41 | C=CCn1cc(Cl)cc(C(=O)Nc2ccccc2)c1=O | inactive
42 | COc1ccccc1CNC(=O)COC(=O)c1sc(C)nc1C | inactive
43 | Cc1ccc(NC(=O)C2CCCN2S(=O)(=O)c2cccc3cccnc23)c(C)c1 (stereo not drawn) | inactive
44 | COc1ccc(C[C@H]2CN3C(=NC[C@H]3C)N2CCNC(=O)CCC2CCCCC2)cc1 | 6.57 µM (active)
45 | OCC[C@H]1C[C@H](O)[C@@H](O)[C@]2(Cc3ccccc3CO2)O1 | inactive
46 | Nc1cccc(S(=O)(=O)Nc2ccc(SC(F)F)cc2)c1 | inactive
47 | CCC(C)(C)NC(=O)C(c1ccc(OC)cc1)N(C(=O)CCC(=O)Nc1cc(C)on1)c1ccc(OC)cc1OC (stereo not drawn) | inactive
48 | CN(CC(=O)Nc1ccc(N2CCOCC2)cc1)CC(=O)Nc1ccccc1[N+](=O)[O-] | inactive
49 | CCCC(=O)N1CCC(CCC(=O)NC2CC2)CC1 | inactive
50 | CCC1(CC)NC(=O)N(CC(=O)OCC(=O)c2cc(C)c(C)cc2C)C1=O | inactive
51 | O=C(O)CC(CC(=O)N1CCOCC1)c1ccccc1 (stereo not drawn) | inactive
52 | CCOc1cc(C)ccc1OCc1nnc(SCC(=O)Nc2cccc(C(=O)O)c2)n1-c1ccccc1 | inactive

Row | Compound | Potency
53 | Cc1ccc(C(=O)OC(C)CN2CCOCC2)cc1 (stereo not drawn) | 5.86 µM (active)
54 | CCc1cccc(NC(=S)N(CCN(C)C)C2CCN(C(C)C)CC2)c1 | inactive
55 | O=C(NCc1ccc2c(c1)OCO2)c1ccc2c(c1)C(=O)N(CC1CCCO1)C2=O (stereo not drawn) | inactive
56 | O=C(NC1CCN(Cc2ccccc2)CC1)c1c(F)cccc1F | inactive
57 | CC(C)=C1SC(N2CCN(c3ccc(C)c(Cl)c3)CC2)=NC1=O | inactive
58 | O=S(=O)(NCCNS(=O)(=O)c1ccccc1)c1ccccc1 | inactive
59 | COc1cc(OC)c(OC)cc1CN1CCN(C(=O)c2cccc3ccccc23)CC1 | inactive
60 | CCCC(NC(=O)c1ccccc1)c1nc2ccccc2n1Cc1ccc(C(=O)OC)o1 (stereo not drawn) | 8.28 µM (active)
61 | Cc1nc(NC(=O)c2ccc3c(c2)OCCO3)ccc1Br | inactive
62 | Cc1c(C)n2c(SCC(=O)N3CCCC3)nnc2[nH]c1=O | inactive
63 | COc1cc2c(cc1OC)C(C(=O)Nc1cc(C)c(OC)c(C)c1)CC(=O)N2 (stereo not drawn) | inactive
64 | COc1ccc(CCNC(=O)CCNS(=O)(=O)c2cc(Br)cnc2N)cc1OC | inactive
65 | CC(=O)OCC(COC(C)=O)OC(C)=O | inactive
66 | O=c1c2ccccc2nc(-c2ccco2)n1-c1ccc(Br)cn1 | inactive
67 | O=C(NCCCN1CCOCC1)c1ccc2c(c1)N(Cc1cccc(F)c1)C(=O)c1ccccc1S2 | inactive
68 | CCCOc1ccc(C(=O)CCC(=O)OC(C)C(=O)Nc2ccc(NC(C)=O)cc2)cc1 (stereo not drawn) | inactive
69 | O=C(CN(C(=O)c1csnn1)c1ccc(Br)cc1)NC1CCCC1 | inactive
70 | COc1ccccc1OC(C)C(=O)Nc1ccc(S(=O)(=O)Nc2nccs2)cc1 (stereo not drawn) | inactive
71 | O=C(Nc1ccccc1)N1CCN(C(=O)Nc2ccccc2)CC1 | inactive
72 | O=C(CCNS(=O)(=O)c1ccccc1C(F)(F)F)Nc1ccncc1 | inactive
73 | CCCn1c(C(Cc2ccccc2)NC(=O)COC)nc2ccccc21 (stereo not drawn) | inactive
74 | CCOc1ccc(N/C=C/C(=O)c2cc(OC)c(OC)c(OC)c2)cc1 | inactive
75 | CCCNC(=O)c1cnc(-c2ccccc2)nc1-c1ccccc1 | inactive
76 | NC(=O)NC(=O)C(OC(=O)CCNS(=O)(=O)c1ccccc1)c1ccccc1 (stereo not drawn) | inactive
77 | Cc1ccc(S(=O)(=O)c2nc(-c3cccs3)oc2NCc2cccnc2)cc1 | 11.7 µM (active)
78 | O=C(O)c1ccccc1C(=O)Nc1ccccc1[N+](=O)[O-] | inactive

Row | Compound | Potency
79 | O=C(NC1CCCCC1)C1CCC(CNS(=O)(=O)c2ccccc2)CC1 (stereo not drawn) | inactive
80 | O=C(Nc1ccc(Br)cc1)C1CCC(=O)N1Cc1ccccc1Cl (stereo not drawn) | 10.4 µM (active)
81 | Cc1cccc(C)c1NC(=O)CSc1nnc(-c2ccccc2)n1Cc1ccc2c(c1)OCO2 | inactive
82 | O=C(Nc1ccncc1)c1ccccc1[N+](=O)[O-] | inactive
83 | COc1ccccc1N=C1SCCCN1C | inactive
84 | COC(=O)c1sc(NC(=S)NC(=O)c2ccc(C)cc2)nc1C | inactive
85 | NC(=O)c1ccc(Nc2ccc3c(c2)CCC3)c([N+](=O)[O-])c1 | inactive
86 | CC(C)C(NC(=O)C1CCC(C(C)(C)C)CC1)C(=O)NCCCN1CCCCC1 (stereo not drawn) | 13.1 µM (active)
87 | CC(NCc1cccs1)C(=O)Nc1cc(Cl)cc(Cl)c1 (stereo not drawn) | inactive
88 | C=C(C)COc1ccc(-c2ncncc2-c2ccc(OC)cc2)c(O)c1 | inactive
89 | Cc1ccc(S(=O)(=O)N/N=C(\c2ccccc2)C2CC2)cc1 | inactive
90 | Nc1nnc(SCC(=O)NCC(=O)Nc2ccc(F)c(F)c2F)s1 | inactive
91 | Cn1c(C(=O)N2CCCC(C(=O)NCc3ccccc3)C2)cc2sccc21 (stereo not drawn) | inactive
92 | NC1=C([N+](=O)[O-])C(c2ccccc2)C2=C(CCCC2=O)O1 (stereo not drawn) | inactive
93 | Cc1ccsc1C(=O)NCCc1ccco1 | inactive
94 | COC(=O)c1cn(C)c2ccc(S(=O)(=O)N3CC(C)CC(C)C3)cc2c1=O (stereo not drawn) | 3.7 µM (active)
95 | O=C1CSc2ccc(S(=O)(=O)NCc3ccccc3)cc2N1 | inactive
96 | Cc1nc(N2CCOCC2)c2c(C)c(C(=O)Nc3ccc(C(F)(F)F)cc3)sc2n1 | inactive
97 | O=C(CN1CCC(NC(=O)C2CC2)CC1)Nc1ccccc1[N+](=O)[O-] | 0.738 µM (active)
98 | CCCCCCOC(=O)NCC(O)c1ccccc1 (stereo not drawn) | inactive
99 | O=S(=O)(c1ccc2c(c1)OCCO2)N1CCc2ccccc21 | inactive
100 | COc1ccc(-c2[nH]ncc2CN(C)Cc2c(C)n[nH]c2C)c(OC)c1 | inactive
101 | CCn1c(SCc2ccc(C)cc2)nnc1-c1nn(-c2ccccc2)ccc1=O | 7.38 µM (active)
102 | O=C(OCC1OC(Oc2ccc(O)cc2)C(O)C(O)C1O)c1ccccc1 (stereo not drawn) | inactive
103 | CCOc1ccccc1N(CC(=O)Nc1ccccc1C(=O)OC)S(C)(=O)=O | inactive
